# TbREL1 primary: TbREL1 RNA ligase inhibitors, primary screen, biochemical, FRET fluorescence; RNA-editing ligase 1, mitochondrial (Trypanosoma brucei brucei), P86926; 89,000 compounds, 0.49% hits; inhibition, % at 9.66 µM; TbREL1 RNA ligation;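 active = inhibition above the mean inhibition across all screened compounds plus 3 SD, cut at about 11% in these data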;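 also: 0% = plate median of test wells and 100% = NSC42067 control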
# Target sequence (P86926 whole entry, looked up): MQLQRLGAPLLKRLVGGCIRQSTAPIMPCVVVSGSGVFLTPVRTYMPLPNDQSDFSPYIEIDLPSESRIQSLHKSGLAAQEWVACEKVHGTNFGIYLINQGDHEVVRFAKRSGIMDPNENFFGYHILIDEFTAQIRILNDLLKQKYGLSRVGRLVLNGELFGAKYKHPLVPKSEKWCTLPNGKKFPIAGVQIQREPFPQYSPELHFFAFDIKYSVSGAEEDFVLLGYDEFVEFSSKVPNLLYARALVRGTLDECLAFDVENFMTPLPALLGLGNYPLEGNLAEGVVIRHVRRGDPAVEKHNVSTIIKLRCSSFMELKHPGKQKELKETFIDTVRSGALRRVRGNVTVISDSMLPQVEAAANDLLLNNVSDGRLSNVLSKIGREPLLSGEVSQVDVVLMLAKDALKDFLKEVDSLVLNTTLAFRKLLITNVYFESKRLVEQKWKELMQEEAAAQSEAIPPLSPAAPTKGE
# TbREL1 conf: TbREL1 RNA ligase inhibitors, confirmation, biochemical, FRET fluorescence, triplicate; shares compounds with TbREL1 primary; TbREL1 RNA ligation; inhibition, % at 9.66 µM; 390 compounds, 37% hits; AID 1117282, 2014;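 active = mean inhibition across replicates above a set limit taken from the earlier primary screen, cut at about 11% in these data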;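 also: 0% = REL1 with substrate and DMSO and 100% = REL1 plus control inhibitor NSC42067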
# * hit, by the source's call. This is one part of a sample in which hits are shown more often than they occur.
SMILES,TbREL1 primary,others
CC(C)c1nnc(NC(=O)CCC(=O)NCc2ccc3c(c2)OCO3)s1,18*,TbREL1 conf=4
CCOC(=O)c1c(C)n(C)c2cc([N+](=O)[O-])c(O)c([N+](=O)[O-])c12,11*,TbREL1 conf=3
CC(C)c1ccc(NC(=O)NCc2ccc3c(c2)OCO3)cc1,1,
CCC[C@H]1[C@@H](OC(=O)N2CCN(c3ccccc3)CC2)CC[C@@]23CCCN2C(=O)CCC[C@@H]13,-8,
CCCCN1CN2CCc3ccccc3C2CS1(=O)=O (stereo not given),3,
COC(=O)C1=C(C)N(C)C(=NCc2ccc(C(F)(F)F)cc2)NC1c1ccc(F)cc1 (stereo not given),7,
S=C(Nc1ccc(Br)cc1)OCCN1CCCC12CCC(c1ccccc1)CC2 (stereo not given),-1,
CC(C)N(C(=O)CSc1ncnc2sc(-c3ccccc3)cc12)C(C)C,-3,
COC(=O)C1=C(C)N(Cc2ccccc2C(F)(F)F)C(=NCc2ccccc2)NC1c1cccc(F)c1 (stereo not given),15*,TbREL1 conf=20*
COCCCNCCOc1ccc(C)cc1[N+](=O)[O-],4,
COc1cc(/C=N/O)ccc1OCc1ccc(C(=O)O)cc1,1,
O=C(NCCN1C(=O)C2C3C=CC(C3)C2C1=O)c1cc(Cl)cc(Cl)c1 (stereo not given),-2,
COc1ccc(C(=O)C2CCN(c3ncnc4sccc34)CC2)cc1,6,
Cc1ccccc1CNC(=O)c1cccc2c1C(=O)N(Cc1cccnc1)C2,1,
CN1CC(O)([C@H](Cc2ccccc2)NC(=O)OC(C)(C)C)OCC1C(=O)NCc1cccc2ccccc12 (stereo not given in full),11*,TbREL1 conf=-3
O=C(CSc1nc2ccccc2nc1N1CCOCC1)N1CCN(c2cccc(C(F)(F)F)c2)CC1,-1,
COC(=O)C1=C(C)N(Cc2ccc(Br)cc2)C(=S)NC1c1ccc(F)cc1 (stereo not given),2,
CCC[C@H]1[C@@H](OC(=O)Oc2ccc([N+](=O)[O-])cc2)CC[C@@]23CCCN2C(=O)CCC[C@@H]13,-2,
CCN=c1scc(C)n1/N=C/c1ccc(O)c(O)c1O,13*,TbREL1 conf=24*
COC(=O)C1=C(C)N(Cc2cccc(C(F)(F)F)c2)C(=NCc2cc(OC)c(OC)c(OC)c2)NC1c1ccccc1C(F)(F)F (stereo not given),14*,TbREL1 conf=19*
CCCN1C(=O)c2n[nH]c(C)c2C1c1ccc(Br)cc1 (stereo not given),0,
O=C(Nc1ccc(F)c(Cl)c1)c1ccccc1,0,
Cc1ccc(-n2c(COc3ccccc3)nnc2SCC(=O)Nc2ccccc2-c2ccccc2)cc1,4,
O=C(CSc1ncnc2sc3c(c12)CCCC3)Nc1ccc(Oc2ccccc2)cc1,1,
COc1ccc(NC(=O)CSc2nnc(-c3cccs3)o2)cc1Cl,2,
SMILES,TbREL1 primary,others
COC(=O)C1=C(C)N(C)C(=NCc2ccc(C(F)(F)F)cc2)NC1c1ccc(C(F)(F)F)cc1 (stereo not given),7,
CC(C)N1CCCCC(NC(=O)c2ccc(-c3ccccc3)cc2)C1=O (stereo not given),-4,
Cc1onc(-c2ccccc2)c1-c1n[nH]c(=S)n1-c1ccccc1,26*,TbREL1 conf=-1
CN(Cc1ccccc1)S(=O)(=O)c1cccc(C(=O)OCc2cccc([N+](=O)[O-])c2)c1,1,
COC(=O)C1=C(C)N(Cc2ccccc2)C(=O)N[C@H]1c1cccs1,-1,
CCN=C1NC(c2ccc(C(F)(F)F)cc2)C(C(=O)OC)=C(C)N1Cc1ccccc1C(F)(F)F (stereo not given),11*,TbREL1 conf=12*
Cc1ccc(CNC(=O)O[C@H]2CC[C@@]34CCCN3C(=O)CCC[C@H]4[C@H]2C)cc1,-5,
COC(=O)C1=C(C)N(CC(C)C)C(=S)NC1c1cccc(F)c1 (stereo not given),-5,
CC(C)C[C@H](NC1(C(=O)NC2CCCCC2)CCC1)C(=O)NCC(c1ccccc1)c1ccccc1,-1,
Oc1ccc(CNc2ccccc2F)c2cccnc12,1,
CCN(Cc1ccccc1)S(=O)(=O)c1ccc(C(=O)N(CCCN(C)C)c2nc3ccc(F)cc3s2)cc1,5,
C/C(CC(=O)Nc1ccccn1)=N\NC(=O)c1ccc2ccccc2c1,0,
CCOC(=O)c1c(C)n(C)c2ccc(OCC(N)=O)cc12,6,
COC(=O)C1=C(C)N(Cc2ccccc2)C(=NCc2ccc3c(c2)OCO3)N[C@H]1c1ccccc1,9,
COC(=O)c1ccc2nc(-c3ccc(C)cc3)c(Cc3cccc(F)c3)n2c1,7,
CCOC(=O)N1CCN(C(=O)CSc2cc(C)nc3c(-c4ccccc4OC)c(C)nn23)CC1,13*,TbREL1 conf=2
COCCCNC(=O)C1CCN(S(=O)(=O)c2ccc3[nH]c(=O)oc3c2)CC1,19*,TbREL1 conf=24*
Clc1ccc(CN=C(Nc2ccccc2)NC2CCCCC2)cc1,13*,TbREL1 conf=15*
CCCCC(=O)N(Cc1ccccc1)c1ccccc1C(=O)Nc1cc(OC)ccc1OC,-2,
COc1cc2ccc(=O)oc2c(O[C@@H]2O[C@H](CO)[C@@H](O)[C@H](O)[C@H]2O)c1O,-5,
CCN1C(=O)N[C@@H](c2cccc(C(F)(F)F)c2)C(C(=O)OC)=C1C,1,
O=C(c1ccc2c3c(cccc13)CC2)C1CCCN(Cc2ccncc2)C1 (stereo not given),6,
O=C(Cn1nnc(-c2ccc(N3CCOCC3)cc2)n1)c1ccc(F)cc1,-4,
COc1ccc(CN(CCN2CCOCC2)C(=O)c2cc(F)ccc2C)cc1OC,-1,
Clc1ccc(-n2c(SCc3cccc4ccccc34)nnc2-c2ccccc2)cc1,-2,
SMILES,TbREL1 primary,others
CCOC(=O)c1ccc(NC(=O)CSc2nnc(SCc3cccc4ccccc34)s2)cc1,1,
O=C(CN1CCOCC1)Nc1ccc2c(c1)OC(F)(F)O2,4,
COc1ccc(-c2cc(-c3nnc(SCC(=O)NC4CCCCC4)n3N)[nH]n2)cc1,0,
COC(=O)C1=C(C)N(Cc2ccccc2C(F)(F)F)C(=NCc2ccccc2)NC1CCc1ccccc1 (stereo not given),21*,TbREL1 conf=20*
Cc1[nH]c2ccccc2c1CCN(Cc1cccs1)C(=O)Nc1cccc2c1OCO2,-8,
O=C(NCCCN1CCN(c2ccc(F)cc2)CC1)NCc1ccccc1,3,
O=C1C[C@H](c2ccc3ccccc3c2)N=C2N1/C(=C\c1ccccc1)[C@@H](c1ccccc1C(F)(F)F)N2Cc1ccc2c(c1)OCO2,-2,
CCOC(=O)C1CCN(C(=O)CN(c2cc(Cl)ccc2OC)S(=O)(=O)c2ccccc2)CC1,1,
COc1cccc(-c2nnc3n2N=C(c2ccc(Cl)cc2)CS3)c1,4,
CCC[C@H]1[C@@H](NCC2CCCCC2)CC[C@@]23CCCN2C(=O)CCC[C@@H]13,2,
O=C(c1ccccc1-c1nc(-c2ccc(F)cc2)no1)N1CCCC1,-1,
CCN(CC)CCCNC(=O)CSc1nnc(-c2ccncc2)n1-c1ccc(OC)cc1,3,
O=C(Nc1sc2c(c1-c1nc3ccccc3s1)CCNC2)C(F)(F)F,5,
COC(=O)C1=C(C)N(C)C(=NCc2ccc(OC)cc2)NC1c1ccccc1C(F)(F)F (stereo not given),6,
CCCCCCOC(=O)CCn1[nH]c(=O)c2ccccc2c1=O,2,
Cc1ccc2nc(-c3ccc(NC(=O)CSc4nnc(-c5cc(-c6ccc(F)cc6)n[nH]5)n4N)cc3)sc2c1,1,
COCCCNCCCOc1ccc(Cl)cc1Br,11*,TbREL1 conf=6
C#CCOCCOCCOCCNc1nc(N2CCOCC2)nc(N2CCN(C(=O)CCCCCCCCCCNC(=O)[C@H](CO)n3cc(CCCSC)nn3)CC2)n1,-3,
